Records with an inconclusive call do not appear. Active and inactive are the calls of the source.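 Rule for the calls, unless noted: active = viability at or under a set limit in both replicates, limit being median viability minus 3 SD (cut at about 48% in these data, passing the limit was not always enough); inconclusive = at or under the limit in just one replicate; inactive = at or above the limit in both replicates.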
What was measured:
[1] = Her2 expression decrease, cell viability multiplex – SKBR3 breast tumor cells, AlphaScreen, ATP viability, primary screen (AID 461;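 active = Her2 level under about 52% in both replicate screens, with viability over 70% of control, limit read from the data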;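 for Her2 level: lower value means less Her2 protein in the cells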;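 for viability: percent of carrier control wells set as 100% viability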); details: SKBR3 Her2 protein level, 18-24 h, measured here: SKBR3 viability, ATP luminescence, at 10 µM
[2] = target: Receptor tyrosine-protein kinase erbB-2 (Homo sapiens) (UniProt P04626); assay: as above; details: 18-24 h, at 10 µM, stronger effect = lower value
Sequence of Receptor tyrosine-protein kinase erbB-2 (Homo sapiens) (P04626 whole entry, looked up): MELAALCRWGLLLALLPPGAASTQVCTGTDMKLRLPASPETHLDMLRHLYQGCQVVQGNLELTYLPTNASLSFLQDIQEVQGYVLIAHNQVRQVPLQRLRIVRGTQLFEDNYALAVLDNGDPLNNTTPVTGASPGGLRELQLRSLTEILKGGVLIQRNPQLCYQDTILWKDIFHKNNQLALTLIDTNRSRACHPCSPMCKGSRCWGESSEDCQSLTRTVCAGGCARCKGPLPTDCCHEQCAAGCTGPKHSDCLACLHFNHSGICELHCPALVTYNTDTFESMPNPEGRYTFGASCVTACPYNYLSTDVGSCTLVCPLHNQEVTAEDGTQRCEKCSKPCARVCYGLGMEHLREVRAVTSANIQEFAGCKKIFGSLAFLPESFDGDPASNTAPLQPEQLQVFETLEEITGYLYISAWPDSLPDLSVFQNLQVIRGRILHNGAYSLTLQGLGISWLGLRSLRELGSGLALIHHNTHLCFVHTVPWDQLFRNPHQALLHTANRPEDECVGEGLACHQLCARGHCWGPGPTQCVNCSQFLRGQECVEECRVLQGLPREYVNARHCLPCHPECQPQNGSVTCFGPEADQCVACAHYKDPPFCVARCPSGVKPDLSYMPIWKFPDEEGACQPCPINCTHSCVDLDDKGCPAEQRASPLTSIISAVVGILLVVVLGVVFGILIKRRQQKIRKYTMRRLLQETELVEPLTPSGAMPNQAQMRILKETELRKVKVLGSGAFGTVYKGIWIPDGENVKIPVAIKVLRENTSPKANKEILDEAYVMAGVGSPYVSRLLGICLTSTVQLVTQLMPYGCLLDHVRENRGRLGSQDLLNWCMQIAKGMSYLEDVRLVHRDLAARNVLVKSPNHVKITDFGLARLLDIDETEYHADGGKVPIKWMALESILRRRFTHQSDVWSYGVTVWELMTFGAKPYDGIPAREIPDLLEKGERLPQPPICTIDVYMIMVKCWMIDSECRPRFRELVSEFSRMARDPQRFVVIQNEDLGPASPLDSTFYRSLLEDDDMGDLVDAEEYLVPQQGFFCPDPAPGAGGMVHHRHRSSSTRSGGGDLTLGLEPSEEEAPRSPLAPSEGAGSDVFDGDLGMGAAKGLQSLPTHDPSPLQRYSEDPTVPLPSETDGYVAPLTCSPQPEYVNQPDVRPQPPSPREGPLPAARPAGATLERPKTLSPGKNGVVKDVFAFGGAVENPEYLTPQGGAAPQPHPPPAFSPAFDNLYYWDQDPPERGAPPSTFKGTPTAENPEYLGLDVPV

[3] = reduced viability of SK-BR-3 breast cancer cells – cell-based, 24 h, human, pilot screen (AID 572;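 active = viability at or below 10% of carrier control in both of two separate runs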;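 note: compound exposure lasted between 18 and 24 h rather than exactly 24 h; 100% = carrier-treated control wells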); details: SK-BR-3 viability, CellTiter-Glo luminescence, at 10 µM, stronger effect = lower value
[4] = HUVEC growth inhibition – cell-based, human, primary screen (AID 575;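 active = viability at or below 30% in both replicate assays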;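 note: 100% = median of untreated cell wells with 0.1% DMSO on each plate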); details: HUVEC proliferation, CellTiter-Glo luminescence, 72 h; at 10 µM; stronger effect = lower value
[5] = H69AR cell proliferation blockers – human, duplicate replicates, primary screen (AID 580); details: H69AR lung tumor cells viability, ATP luminescence, 72 h; at 10 µM; stronger effect = lower value;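 note: 100% = mean luminescence of untreated wells and 0% = no signal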
[6] = MRP1 drug-resistance reversers in H69AR cells – cell-based, doxorubicin co-treatment, pilot screen (AID 601;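 active = viability loss from added drug above about 55%, and viability with drug at most 40%, in both replicates, limit read from the data, passing the limit was not always enough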); details: CellTiter-Glo, 72 h, at 10 µM; for differential viability (reversal): stronger effect = higher value
[7] = yeast transport mutant growth inhibition pilot in 384-well plates, post-Golgi transport modulator project (AID 636; in the data active = inhibition above about 31%); details: absorbance 615 nm, about 18 h, stronger effect = higher value
[8] = growth suppression of yeast trafficking mutant, preliminary HTS, modulators of trafficking downstream of Golgi apparatus project, 1536-format plate, OD 615 nm (AID 637; in the data active = inhibition above about 30%); details: yeast transport mutant growth, absorbance 615 nm, 18 h; stronger effect = higher value
[9] = S. cerevisiae growth inhibition in permissive medium (OD615), pilot counter-assay for S. cerevisiae lifespan shortening project, permissive growth control (AID 705;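 active = growth inhibition above 25% in both replicates, a cutoff set 3 SD above the mean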); details: OD615, 24 h, at 10 µM, stronger effect = higher value
[10] = S. cerevisiae growth inhibition in restrictive medium, OD615, pilot screen, restrictive growth control, yeast lifespan reduction project (AID 706;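 active = growth inhibition above a set limit, 3 SD over mean compound inhibition, in both replicates, cut at about 43% in these data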;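 note: modified DeaD lifespan yeast strain shifted to restrictive glucose medium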); details: OD615, 48 h, at 10 µM, stronger effect = higher value
[11] = doxorubicin toxicity protection in MRP-1 cells – H69AR cells, CellTiter-Glo, duplicate, MRP-1 activator project, pilot screen (AID 807;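 active = viability increase at or above a cutoff of the median across tested compounds plus 3 SD, cut at about 8.5% in these data, passing the limit was not always enough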;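 note: compound pretreatment 18-22 h then 72 h combined with doxorubicin; 0% = doxorubicin alone and 100% = vehicle without doxorubicin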); details: H69AR viability with doxorubicin, CellTiter-Glo luminescence; at 10 µM; stronger effect = higher value
[12] = viability of HCT116 without oncogenic beta-catenin – human colon tumor cells, pilot screen (AID 823;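 active = cell viability at or below a set limit in both duplicate runs, the limit being the all-compound median minus 4 SD, cut at about 23% in these data, passing the limit was not always enough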;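 note: 0% = wells killed by 20 µM Hyamine and 100% = untreated DMSO cell wells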); details: HCT116 beta-catenin knockout viability, CellTiter-Glo, 60 h; at 10 µM; stronger effect = lower value
[13] = viability of PTEN-null HCT116 cells – cell-based, HCT116 clonal line, CellTiter-Glo, pilot screen (AID 824;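 active = viability at or below 27.92% in each of two runs, the all-compound median minus 4 SD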;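 note: 0% = 20 µM Hyamine control and 100% = vehicle cell control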); details: HCT116 PTEN-deleted viability, 60 h, at 10 µM, stronger effect = lower value
[14] = RAM pathway blockade in budding yeast – dse1pr::URA3 reporter, 5-FOA selection, pilot screen (AID 869;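 active = inhibition over a set limit, the all-compound mean plus 3 SD, in both replicate runs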;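 note: 0% = DMSO wells with no growth and 100% = 10 µM 1-NA-PP1 with full growth; RAM network block rescues cells from 5-FOA so hits raise OD615 growth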); details: S. cerevisiae dse1pr::URA3 5-FOA growth, OD615, 2 d; at 10 µM; stronger effect = higher value; strain carries analog-sensitive mutant Cbk1 kinase
[15] = RAM signaling pathway blockade in yeast – S. cerevisiae, Pdr1DBD-CYC8 efflux-inhibited sensitized strain, primary screen (AID 1298;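 active = RAM network inhibition above 8.4% in each of two replicates, 3 SD over the compound average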;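 note: 0% = DMSO untreated cells without growth and 100% = 10 µM 1-NA-PP1 full growth; higher means more yeast growth rescued from 5-FOA killing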); details: S. cerevisiae cbk1-as DSE1-URA3 strain, 5-FOA growth OD615, 2 d; at 50 µM; stronger effect = higher value
[16] = H69AR cells + 2 uM doxorubicin, measured here: viability with 2 uM doxorubicin, stronger effect = lower value
[17] = H69AR cells, compound alone cytotoxicity

SMILES	viability [1]	Her2 level [2]	viability [3]	viability [4]	viability [5]	differential viability (reversal) ([6]; H69AR cells + 2 uM doxorubicin)	viability [6, 16]	viability [6, 17]	inhibition [7]	inhibition [8]	growth inhibition [9]	growth inhibition [10]	viability increase [11]	viability [12]	viability [13]	inhibition [14]	RAM network inhibition [15]
COC(=O)CN1C(=O)C(O)(CC(=O)c2ccc(Cl)cc2)c2ccccc21 (stereo not given)	87.5%	88.5% (inactive)	87.5% (inactive)	94.4% (inactive)	70.5% (inactive)	-21.3% (inactive)	91.8%	70.5%	-6.8% (inactive)	5% (inactive)	-0.49% (inactive)	-8.47% (inactive)	-3.44% (inactive)	87.3% (inactive)	91.5% (inactive)	1.81% (inactive)	0.35% (inactive)
O=C(Nc1ccc2snnc2c1)N1CCN(c2ccccc2)CC1	81.5%	86% (inactive)	81.5% (inactive)	75.4% (inactive)	85.3% (inactive)	-7.63% (inactive)	92.9%	85.3%	-0.38% (inactive)	-2.33% (inactive)	-13.7% (inactive)	-17.1% (inactive)	-2.11% (inactive)	85.2% (inactive)	79.4% (inactive)	1.3% (inactive)	5.24% (inactive)
O=C(Nc1nnc(N2CCCCCC2)s1)c1cc(-c2ccc(Br)cc2)on1	97%	106% (inactive)	97% (inactive)	99.2% (inactive)	99.6% (inactive)	13.1% (inactive)	86.4%	99.6%	-5.13% (inactive)	3.67% (inactive)	-14.6% (inactive)	-7.24% (inactive)	2.89% (inactive)	99.1% (inactive)	95.2% (inactive)	1.98% (inactive)	9.45% (inactive)
COCCNC(=O)C(C)N(c1ccc(Oc2ccccc2)cc1)S(C)(=O)=O (stereo not given)	112%	95.5% (inactive)	112% (inactive)	102% (inactive)	96.5% (inactive)	7.53% (inactive)	89%	96.5%	-0.65% (inactive)	3.44% (inactive)	-4.62% (inactive)	4.17% (inactive)	-0.82% (inactive)	90.7% (inactive)	91.6% (inactive)	-0.1% (inactive)	3.42% (inactive)
Cc1cccc(NC(=O)Nc2cccc(C#N)c2)n1	100%	66.5% (inactive)	100% (inactive)	63.2% (inactive)	84% (inactive)	-3.47% (inactive)	87.5%	84%	0.38% (inactive)	3.67% (inactive)	-8.45% (inactive)	0.81% (inactive)	-4.03% (inactive)	43.5% (inactive)	46% (inactive)	3.24% (inactive)	2.88% (inactive)
